MCL1-BIM inh = inhibitors of MCL1 binding to BIM-BH3, primary screen, biochemical, fluorescence polarization. Induced myeloid leukemia cell differentiation protein Mcl-1 (Homo sapiens), Q07820. GST-MCL1 / FITC-Bim-BH3 fluorescence polarization. inhibition, % at 10.9 µM. 320,000 compounds, 0.68% hits. AID 2057, 2009;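 active = inhibition above the mean inhibition of all tested compounds plus 3 SD, set per campaign, cut at about 40% in these data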;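 note: 0% = DMSO wells and 100% = unlabeled Bim-BH3 peptide control; higher means more loss of mP so more displacement of Bim peptide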
Target sequence (Q07820 whole entry, looked up): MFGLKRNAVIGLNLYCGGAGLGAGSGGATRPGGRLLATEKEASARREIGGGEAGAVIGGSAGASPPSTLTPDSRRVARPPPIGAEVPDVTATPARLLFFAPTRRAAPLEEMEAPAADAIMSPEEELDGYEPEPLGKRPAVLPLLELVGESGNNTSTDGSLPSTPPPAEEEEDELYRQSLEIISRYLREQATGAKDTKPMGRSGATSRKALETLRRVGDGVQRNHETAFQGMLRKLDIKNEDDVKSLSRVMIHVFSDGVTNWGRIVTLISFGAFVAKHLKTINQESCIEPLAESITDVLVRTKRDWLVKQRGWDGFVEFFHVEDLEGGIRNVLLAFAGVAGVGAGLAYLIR
Bim-Mcl-1 = inhibitors of Bim peptide binding to Mcl-1, primary screen, biochemical, bead-based flow cytometry, multiplex; Induced myeloid leukemia cell differentiation protein Mcl-1 (Homo sapiens), Q07820; Bim peptide-Mcl-1 binding; inhibition, % at 10 µM; AID 1009, 2008; 190,000 compounds, 0.1% hits; in the data active = inhibition above about 40%;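 note: 0% = no compound tracer wells and 100% = peptide blocker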
Mcl1 Bid PPI = Mcl-1/Bid binding inhibitors, primary screen, biochemical, TR-FRET, 1536-well; Induced myeloid leukemia cell differentiation protein Mcl-1 (Homo sapiens), Q07820; TR-FRET Mcl-1/Bid-Dy647 peptide binding; inhibition, % at 21.7 µM; 220,000 compounds, 0.97% hits;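 active = compounds that cut the binding signal by more than half at the single screening dose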;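 note: His-tagged Mcl-1 with europium anti-His antibody binding Bid BH3 peptide; 0% = Mcl-1 plus peptide wells and 100% = peptide-only wells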
Mcl1 Noxa PPI = Mcl-1/Noxa binding inhibitors, primary screen, biochemical, TR-FRET, 1536-well; Induced myeloid leukemia cell differentiation protein Mcl-1 (Homo sapiens), Q07820; TR-FRET Mcl-1/Noxa peptide binding, 2 h; inhibition, % at 21.7 µM; 220,000 compounds, 1.5% hits; AID 1022, 2008;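 active = compounds that cut the protein-peptide binding signal by more than 50% relative to plate controls in a single-dose test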;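 note: His-tagged Mcl-1 with rhodamine Noxa BH3 peptide and terbium anti-His antibody; 0% = Mcl-1 plus Noxa peptide wells and 100% = peptide-only wells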
14-3-3 Bad inh = inhibitors of 14-3-3 zeta/Bad binding, primary screen, biochemical, TR-FRET, bovine 14-3-3 zeta. AID 781, 2007. TR-FRET 14-3-3zeta/Dy647-pBad peptide displacement, 1 h. 220,000 compounds, 0.71% hits. 14-3-3 protein zeta/delta (Bos taurus), P63103. inhibition, % at 21.7 µM;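 active = inhibition above about 70%, limit read from the data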;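 note: 0% = full 14-3-3 plus peptide FRET controls and 100% = background without 14-3-3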
Target sequence (P63103 whole entry, looked up): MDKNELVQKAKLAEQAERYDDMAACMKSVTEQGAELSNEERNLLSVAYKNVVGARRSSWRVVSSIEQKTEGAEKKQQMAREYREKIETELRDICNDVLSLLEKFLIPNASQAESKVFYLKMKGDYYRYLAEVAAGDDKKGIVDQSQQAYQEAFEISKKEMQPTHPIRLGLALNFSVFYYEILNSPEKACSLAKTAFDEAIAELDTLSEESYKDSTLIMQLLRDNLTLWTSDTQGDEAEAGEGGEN
An asterisk follows results filed as active; x = not tested or not shown; [ ] = dose if it differs, or a comment. Shown are actives, neighbours in structure and some others; about 2.5% of the full set was active somewhere.

SMILES	MCL1-BIM inh	Bim-Mcl-1	Mcl1 Bid PPI	Mcl1 Noxa PPI	14-3-3 Bad inh
COc1ccc(C=NCC2COc3ccccc3O2)cc1OC (stereo not given)	0.1	-1.0	-9.6	16.6	-8.2
CCOc1ccccc1N=Nc1c(C)[nH]n(C(N)=S)c1=O	-0.9	x	x	x	x
O=C(Cc1cccc2ccccc12)Nc1ccccc1	3.1	x	x	x	x
COc1cc(C(Nc2ccccn2)c2ccc3ccc(C)nc3c2O)cc(OC)c1O (stereo not given)	38.0	-2.0	10.9	93.4*	13.7
Cc1cccc(C(=O)NN/C=C/C(=O)c2ccccc2)c1	3.4	x	x	x	x
CC(=O)Oc1cc(O)c2c(c1)OC(c1ccc(OC(C)=O)c(OC(C)=O)c1)C(OC(C)=O)C2=O (stereo not given)	3.0	x	x	x	x
CCn1c(N)c(C(=O)NCc2ccc3c(c2)OCO3)sc1=S	9.6	-3.0	-10.5	6.8	1.1
Cc1csc2ncnc(NC3CCN(Cc4ccccc4)CC3)c12	6.5	x	-9.3	-11.3	-2.3
O=C(Cc1ccc(Cl)cc1)Nc1ccc(-c2nnc(-c3ccco3)o2)cc1	-30.2	0.0	38.8	26.3	6.7
O=C(CN1C(=O)/C(=C\c2cccc(F)c2)Oc2ccccc21)N1CCN(c2ccccn2)CC1	7.1	-3.0	53.6*	-11.6	50.6
Nc1n[nH]c(=S)n1/N=C1/C(=O)Nc2ccccc21	x	0.0	21.9	70.8*	37.8
COc1ccc(-c2csc(N3CCC(c4ccccc4)CC3)n2)cc1	7.2	6.0	-38.7	11.2	-7.2
CCCCc1nc2ccccc2c(NC(=O)CN(CC)CC)c1CCC	6.3	-45.0	50.6*	20.4	74.0*
CCn1cc(/C=C/C(=O)Nc2ccc(C)cc2Br)cn1	-4.6	0.0	7.6	0.4	-2.2
CCOC(=O)c1c(/N=C/c2ccc(C)cc2O)sc2c1CCN(C)C2	5.5	x	-32.9	-6.1	-8.1
O=C(COC(=O)c1ccccc1C(=O)N1CCN(c2ccccc2)CC1)Nc1ccccc1	18.5	3.0	-17.6	6.1	-11.9
Cc1ccc(C(=O)C2C(=O)c3ccccc3C2=O)cc1	-1.2	-3.0	6.2	9.7	81.8*
O=C1NC(=O)N(Cc2ccccc2)C1=O	53.1*	x	x	x	x
CC(=O)N1CCN(CC(O)Cn2c3ccccc3c3ccccc32)CC1 (stereo not given)	4.6	x	x	x	x
COc1cc2c(cc1OC)/C(=C/C(=O)N1CCOCC1)NC(C)(C)C2	-2.6	-4.0	-12.7	17.9	67.8
Nc1c(C(=O)NCc2ccco2)sc2nc3c(cc12)C(=O)CCC3	26.8	11.0	-44.6	87.8*	10.1
N/C(=N\OC(=O)CCC1CCCC1)c1ccncc1	0.6	95.0*	9.7	16.2	4.7
COc1cc(/C=C2\SC(=S)N(CC(=O)NC3=NCCS3)C2=O)cc(OC)c1OC	14.7	0.0	0.5	11.6	-12.5
Cc1ccc(NC(=O)c2cc(N3C(=O)C=CC3=O)ccc2Cl)cc1C	15.0	-11.0	7.0	77.3*	-11.7
O=C(Cn1cc(SCc2ccc(Cl)cc2)c2ccccc21)N1CCOCC1	-0.2	-4.0	52.2*	1.8	-1.6
SMILES	MCL1-BIM inh	Bim-Mcl-1	Mcl1 Bid PPI	Mcl1 Noxa PPI	14-3-3 Bad inh
Cc1nc2ccccc2c2oc(C(=O)Nc3ccc(C(C)C)cc3)cc12	3.2	-9.0	3.3	6.1	-13.6
Oc1ccc(C(=S)N2CCCC2)cc1	9.9	x	x	x	x
CCOc1ccc(NC(=O)c2oc3ccccc3c2NC(=O)CC)cc1	5.4	0.0	77.6*	-10.7	10.3
CCCc1ccc2oc(C(=O)N3CCC[C@H]3CO)c(C)c2c1	-15.0	x	x	x	x
CC(=O)c1ccc(NC(=O)C(C)n2c3ccccc3c3nc(=O)cc(C)n32)cc1 (stereo not given)	11.3	x	97.2*	-3.9	1.8
O=C(Nn1cnnc1)c1ccc(OC(F)(F)C(F)C(F)(F)F)cc1 (stereo not given)	0.6	x	x	x	x
CCCSc1nc(C)nc2c1c(=O)n(C)c(=O)n2C	x	-1.0	88.0*	-4.2	9.8
CN1C2C=C3C(C#N)=C(N)C(C#N)(C#N)[C@@H](c4cccs4)C3C1CC2 (stereo not given in full)	45.8*	-5.0	-18.1	10.3	-8.8
OC(C#Cc1ccccn1)c1cccs1 (stereo not given)	43.6*	-4.0	-13.4	8.0	1.8
CC(C)NC(=O)C1CCCN(S(=O)(=O)c2ccc(-n3cnnn3)cc2)C1 (stereo not given)	4.6	-2.0	98.3*	-12.2	-7.1
O=C1/C(=C/C=C/c2ccco2)SC(=S)N1c1ccc(O)cc1	28.5	x	37.6	102.1*	62.8
O=[N+]([O-])c1cc(Br)c(O)c(C=Nc2ccc(N3CCOCC3)cc2)c1	26.4	2.0	-47.3	35.4	-18.6
COc1cc([N+](=O)[O-])c2ncsc2c1	-2.2	-9.0	8.7	11.5	8.8
Cc1cc(C(=O)NN=C(Cc2ccccc2)Cc2ccccc2)c(C)o1	9.3	-2.0	0.9	26.9	2.8
Cc1ccc(NC(=O)/C(=C\c2ccc([N+](=O)[O-])cc2)NC(=O)c2ccccc2)cc1	-2.8	-2.0	-13.3	4.0	-9.3
COc1cc(/C=C(\C#N)c2nc3ccc(C)cc3[nH]2)cc([N+](=O)[O-])c1O	x	11.0	-47.0	80.6*	2.7
COC(=O)CC1C(=O)NCCN1C(=O)Nc1ccc(Cl)cc1 (stereo not given)	-3.3	-3.0	-9.7	2.1	-15.6
Cc1nc(-c2cccc(S(=O)(=O)N3CCCC(C)C3)c2)cs1 (stereo not given)	0.1	0.0	-8.3	9.3	80.4*
COc1cc(/C=C(/C#N)c2nc3ccccc3[nH]2)ccc1OC(=O)c1ccco1	7.7	-6.0	-2.5	12.8	-11.3
O=S(=O)([O-])CCC[n+]1c(SCCCS(=O)(=O)O)sc2ccc(Cl)cc21	-1.4	-1.0	-13.9	16.9	92.5*[fluorescence artefact?]
Cc1sc2nc(CN3CCN(c4ccc(O)cc4)CC3)[nH]c(=O)c2c1C	16.8	x	-36.3	67.1*	6.3
COc1ccc(CNS(=O)(=O)c2ccc(F)c(C(=O)Nc3ccc(OC)cc3)c2)cc1	1.0	-2.0	-11.8	53.5*	-3.1
COc1cc(/C=C2\CCCc3c2nc2ccccc2c3C(=O)O)cc(OC)c1O	14.5	x	-73.0	35.9	7.7
O=C(NCc1ccc(F)cc1)C1CCC(CNS(=O)(=O)c2cccs2)CC1 (stereo not given)	-2.0	x	x	x	x
COc1ccc(NC(=O)c2oc3ccccc3c2NC(=O)C2CC2)cc1	0.9	1.0	-6.6	9.5	-2.3
Cc1ccc2cc(C)c(SCC#N)nc2c1	-8.4	1.0	1.9	8.5	8.5
CCOc1cc(/C=C2\C(=O)N(c3nc(-c4ccc(Br)cc4)cs3)N=C2c2ccccc2)ccc1O	6.7	-3.0	81.5*	93.7*	10.3
